Data on eight molecules can be found in PubChem BioAssay (NCATS).

A short description of experiment [1]: AP1 Signaling Pathway (AID 357; active means well fitted curve in either direction with a large enough effect, not every such curve was filed as active; further: on the % scale 0 is the no-effect control and ±100 the full control effect). The conditions noted are these: ME-180 AP-1-bla reporter, EGF-induced, beta-lactamase ratio, 5 h; at 7.69 µM (top of the series) unless noted. An outline of the steps: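 AP-1-bla ME-180 cells with beta-lactamase reporter under AP-1 response element, stimulated with EC50 EGF; compounds titrated, 5 hours at 37 degrees Celsius. CCF4 read at 460/530 nm ratio; positive and negative modulators judged by AC50.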

Experiment [2] is described as follows: NFAT Signaling Pathway (AID 444; active means well fitted curve in either direction with a large enough effect, not every such curve was filed as active;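 further: carbachol stimulus at about its EC50 of 1 µM final; on the % scale 0 is the no-effect control and ±100 the full control effect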). As to conditions: Jurkat NFAT-bla M1, carbachol, beta-lactamase ratio, 5 h; at 7.69 µM (top of the series) unless noted. In a few lines: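 Read-out: CCF4 FRET ratio (460 nm/530 nm) after 1 h RT dye loading, used for %activity and AC50 from titration series. Cells: Jurkat NFAT-β-lactamase/M1 line, treated with compound plus 1 uM carbachol for 5 h, 37 °C.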

Experiment [3] in a line: Stat Signaling Pathway (AID 446; active means well fitted curve in either direction with a large enough effect, not every such curve was filed as active;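 further: ME-180 cervical cancer cells given 40 pM IL-6 alongside compound; SIE-controlled beta-lactamase reporter measured as 460/530 nm FRET emission ratio; on the % scale 0 is the no-effect control and ±100 the full control effect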). As to conditions: ME-180 (cervical carcinoma) SIE beta-lactamase reporter, IL-6 stimulated, 5 h; at 7.69 µM (top of the series) unless noted. In a few lines:
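IL-6/STAT signaling read in ME-180 cells via an SIE beta-lactamase reporter. Stimulus was 40 pM IL-6 (its AC50) for 5 hrs, so both activation and inhibition register.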

Experiment [4] has as its target Glucocorticoid receptor (Homo sapiens) (UniProt P04150). Description: GR-GFP Redistribution (AID 450;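 active means compounds whose dose series gives a full or clear partial fitted curve of increased nuclear translocation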; further: potency means the concentration at half of the fitted maximal effect). The conditions noted are these: U2OS GR-GFP nuclear translocation, laser cytometry, 2 h.
For experiment [5] the target is unchanged. Kind of experiment: GR-EFC Redistribution (AID 451; calls by dose curve; further: potency means the concentration at half of the fitted maximal effect). The conditions noted are these: CHO-K1 GR-EFC translocation, beta-gal luminescence, 2 h. An outline of the steps:
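Translocation of GR-ED fusion to nuclear EA restores b-gal, read by luminescence after 1 h room-temperature detection. Engineered CHO-K1 biosensor cells, 1,000/well, exposed 2 h at 37 C to titrations up to 46 uM final.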

Experiment [6] addresses Mitogen-activated protein kinase 10 (Mus musculus) (UniProt Q61831). Kind of experiment: JNK3 AlphaScreen Assay (AID 530; active means well fitted curve in either direction with a large enough effect, not every such curve was filed as active;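 further: kinase came from lysate of stimulated human HepG2 cells; signal reports phosphorylation of biotinylated GST-cJun 1-79 at Ser73 with 10 µM ATP; on the % scale 0 is the no-effect control and ±100 the full control effect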). In a few lines: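 Room-temperature AlphaScreen kinase assay; pre-activated HepG2 lysate as JNK3 source, biotin-GST-cJun(1-79) substrate, 10 uM ATP, compound 15 min preincubation.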
(In general: In Alpha technology, singlet oxygen from a donor bead excites a nearby acceptor bead.)

In experiment [7] the target is 3',5'-cyclic-AMP phosphodiesterase 4B (Homo sapiens) (UniProt Q07343). Kind of experiment: qHTS Assay for Inhibitors of PDE-IV (AID 607; active means well fitted activation curve with a large enough effect in the main read-out, with a control signal flat, not every such curve was filed as active; further: % of control where 0% means no effect). In a few lines: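 Live HEK293 cells with a modified cyclic nucleotide-gated (CNG) channel report intracellular cAMP via membrane-potential dye fluorescence (ex 535/em 590 nm). Endogenous PDE-IV was targeted. Compounds were tested at up to 22.9 uM final; RO 20-1724 100 uM served as control.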
Chain of 3',5'-cyclic-AMP phosphodiesterase 4B (Homo sapiens) (Q07343 whole entry, looked up): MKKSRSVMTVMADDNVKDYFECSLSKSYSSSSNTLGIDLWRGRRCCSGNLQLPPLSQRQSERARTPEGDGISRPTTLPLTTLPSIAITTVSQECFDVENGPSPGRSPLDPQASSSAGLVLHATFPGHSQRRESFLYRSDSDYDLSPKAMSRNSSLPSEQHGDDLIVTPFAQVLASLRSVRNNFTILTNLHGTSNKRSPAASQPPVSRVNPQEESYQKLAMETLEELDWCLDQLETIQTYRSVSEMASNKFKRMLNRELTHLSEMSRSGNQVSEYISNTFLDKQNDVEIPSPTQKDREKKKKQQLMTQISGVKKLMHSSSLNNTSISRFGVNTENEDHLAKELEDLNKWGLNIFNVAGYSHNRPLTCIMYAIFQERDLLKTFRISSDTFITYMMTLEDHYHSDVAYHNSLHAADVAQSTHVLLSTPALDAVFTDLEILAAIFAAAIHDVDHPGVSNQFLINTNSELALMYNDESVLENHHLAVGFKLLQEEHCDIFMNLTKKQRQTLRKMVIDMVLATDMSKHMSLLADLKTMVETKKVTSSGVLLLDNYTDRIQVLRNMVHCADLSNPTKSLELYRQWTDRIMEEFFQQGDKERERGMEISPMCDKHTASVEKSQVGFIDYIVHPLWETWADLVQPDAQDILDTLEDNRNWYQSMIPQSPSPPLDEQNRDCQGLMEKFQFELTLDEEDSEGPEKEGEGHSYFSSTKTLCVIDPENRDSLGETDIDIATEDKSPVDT
On the technique in general: In qHTS, concentration-response curves come from the screen itself.

The nature of experiment [8]: qHTS Assay for Lipid Storage Modulators (AID 1519; calls by dose curve). As to conditions: Drosophila S3 cells, BODIPY lipid droplet/cell ratio, laser cytometry, cells loaded with oleic acid. An outline of the steps:
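Cells seeded at 5,000 per well were treated with compounds over a concentration series and loaded with oleic acid (400 uM, as added). Lipid droplet fluorescence (488 nm excitation, 500-530 nm channel) was read by laser-scanning cytometry and normalized to 20 uM Triacsin C.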

For experiment [9], the target named is Ubiquitin carboxyl-terminal hydrolase 1 (Homo sapiens) (UniProt O94782). Kind of experiment: Inhibitors of USP1/UAF1: Pilot qHTS (AID 504865). Further: nearly all actives have a fitted effect of over 35% in size. Further: potency means the concentration at half of the fitted maximal effect. An outline of the steps:
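Kinetic fluorescence assay: 1nM USP1/UAF1, 15 min compound preincubation, then 150nM Ub-Rho; 480/540 nm.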

Experiment [10] concerns the target Cytochrome P450 3A4 (Homo sapiens) (UniProt P08684). Description: qHTS Assay for Inhibitors and Substrates of Cytochrome P450 3A4 (AID 884). Further: on the % scale 0 is the no-effect control and ±100 the full control effect; nearly all actives have a fitted effect of over 50% in size. In a few lines:
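20 nM human CYP3A4 with 25 uM Luciferin-PPXE (at KM) in 200 mM KPO4, preincubated 10 min with compound; NADPH regeneration started a 60 min RT reaction. Luciferin detected by luminescence, normalized to 57 uM ketoconazole as full inhibition.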

Experiment [11] in a line: Confirmation and Secondary Assay for Modulators of Hemoglobin Beta Chain Splicing at IVS2 654 locus (AID 910).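 Further: HeLa cells stably carrying EGFP split by mutant beta-globin IVS2-654 intron; per-well total GFP intensity by laser scanning cytometry after 2-day treatment; % of control where 0% means no effect.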 In a few lines:
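Readout: per-well total peak green fluorescence (488 nm ex, 500–520 nm em) from objects 5–250 µm, reflecting correct splicing of an EGFP-654 reporter. Compounds were applied for 2 days at 37 °C to overnight-plated HeLa EGFP-654 cells; controls were DMSO and 500 nM IVS2-654 PNA.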

Experiment [12] is described as follows: Confirmation and Secondary Assay for Modulators of Hemoglobin Beta Chain Splicing at IVS2 705 locus (AID 930).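 Further: HeLa cells stably expressing the EGFP-705 splicing reporter; GFP fluorescence per well restored by corrected splicing of the IVS2-705 intron in EGFP; % of control where 0% means no effect.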 In a few lines:
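HeLa EGFP-705 reporter; 500 cells/well, o/n 37C 5% CO2; cpd 2 d; 488 ex/500-520 em laser scan; total peak GFP intensity/well. Ref: 500 nM […] antisense PNA.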

The nature of experiment [13]: qHTS profiling for inhibitors of Plasmodium falciparum proliferation (AID 504749).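 Further: 0% = DMSO vehicle and full inhibition = artemisinin control; nearly all actives have a fitted effect of over 60% in size.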 As to conditions: P. falciparum in erythrocytes, SYBR Green DNA, 72 h, at 28.7 µM (top of the series). In a few lines:
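Three-day growth assay of blood-stage parasites in erythrocytes (0.3% parasitemia, 2.5% hematocrit) at 37 C, 5% CO2, quantified by SYBR Green DNA staining after overnight detergent lysis.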

In experiment [14] the target is Cytochrome P450 3A4 (Homo sapiens) (UniProt P08684). Kind of experiment: qHTS Assay for Activators of Cytochrome P450 3A4 (AID 885). Further: nearly all actives have a fitted effect of over 65% in size. In a few lines:
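Quantitative HTS format: compounds preincubated with 20nM human CYP3A4 and Luciferin-PPXE substrate at KM, reaction started by NADPH regeneration, stopped after 60 min, luciferase luminescence read 20 min later.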

The target of experiment [15] is Lysosomal acid glucosylceramidase (Homo sapiens) (UniProt P04062). Kind of experiment: Glucocerebrosidase-p2 (AID 348; in the data active means potency below about 10 µM; further: potency means the concentration at half of the fitted maximal effect). As to conditions: purified GBA, blue fluorogenic substrate, 40 min. In a few lines: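 Compounds titrated from 0.6 nM upwards against 0.2 nM enzyme in pH 5.9 citric acid/KH2PO4, taurocholate, tween-20; blue fluorogenic substrate 80 uM, 40 min room temperature, stopped and read Ex 365/Em 440 for AC50.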
Chain of Lysosomal acid glucosylceramidase (Homo sapiens) (P04062 whole entry, looked up): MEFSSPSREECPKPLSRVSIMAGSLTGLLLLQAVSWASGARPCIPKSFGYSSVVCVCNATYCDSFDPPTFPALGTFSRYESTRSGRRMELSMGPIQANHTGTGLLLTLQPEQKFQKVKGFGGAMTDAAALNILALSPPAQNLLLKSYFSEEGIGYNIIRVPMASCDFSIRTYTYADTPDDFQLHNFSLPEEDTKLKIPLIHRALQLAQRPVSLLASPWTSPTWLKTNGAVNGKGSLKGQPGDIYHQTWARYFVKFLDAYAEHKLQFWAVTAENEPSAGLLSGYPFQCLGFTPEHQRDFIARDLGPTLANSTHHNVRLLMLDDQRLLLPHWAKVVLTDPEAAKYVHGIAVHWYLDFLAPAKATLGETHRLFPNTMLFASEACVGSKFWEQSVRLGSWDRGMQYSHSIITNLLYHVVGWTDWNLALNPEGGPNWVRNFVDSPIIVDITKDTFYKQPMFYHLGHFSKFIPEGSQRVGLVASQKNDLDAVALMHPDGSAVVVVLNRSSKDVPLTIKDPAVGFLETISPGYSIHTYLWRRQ

The target of experiment [16] is Cytochrome P450 1A2 (Homo sapiens) (UniProt P05177). Description: p450-cyp1a2 (AID 410; calls by dose curve; further: potency means the concentration at half of the fitted maximal effect). An outline of the steps: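 Inhibition was calculated relative to 57 uM furafylline (full inhibition). The reaction used human CYP1A2 at 20nM with Luciferin-ME at its Km, 100uM, driven by an NADPH-regenerating system for 60 min at room temperature.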
Chain of Cytochrome P450 1A2 (Homo sapiens) (P05177 whole entry, looked up): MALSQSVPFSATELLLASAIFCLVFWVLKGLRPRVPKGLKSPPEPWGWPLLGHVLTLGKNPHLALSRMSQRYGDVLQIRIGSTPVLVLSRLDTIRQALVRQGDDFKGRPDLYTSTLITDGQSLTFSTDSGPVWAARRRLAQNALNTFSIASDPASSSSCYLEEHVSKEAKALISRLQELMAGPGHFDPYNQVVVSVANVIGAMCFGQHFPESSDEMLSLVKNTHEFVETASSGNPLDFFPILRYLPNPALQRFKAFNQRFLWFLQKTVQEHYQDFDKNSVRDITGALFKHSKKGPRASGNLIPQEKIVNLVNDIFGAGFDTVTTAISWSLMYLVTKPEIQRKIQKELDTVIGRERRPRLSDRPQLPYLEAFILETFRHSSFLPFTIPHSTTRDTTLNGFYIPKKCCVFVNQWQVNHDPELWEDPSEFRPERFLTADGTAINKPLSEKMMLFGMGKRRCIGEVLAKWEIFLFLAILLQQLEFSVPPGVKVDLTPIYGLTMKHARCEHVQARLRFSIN
For experiment [17], the target named is Dual specificity protein kinase CLK4 (Homo sapiens) (UniProt Q9HAZ1). Description: qHTS Assay for Inhibitors of CDC-like Kinase 4 (ADP-FP Assay) (AID 1795).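 Further: recombinant human CLK4 phosphorylating RS repeat peptide at 1 µM ATP; on the % scale 0 is the no-effect control and ±100 the full control effect; nearly all actives have a fitted effect of over 60% in size.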 An outline of the steps:
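Inhibition of ADP formation by 6.25 nM Clk4 is measured using 1 uM ATP and 100 uM RS repeat peptide over one hour. Produced ADP displaces a fluorescent tracer from antibody, lowering polarization.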

The target in experiment [18] is Cytochrome P450 2D6 (Homo sapiens) (UniProt P10635). Description: qHTS Assay for Inhibitors and Substrates of Cytochrome P450 2D6 (AID 891). Further: potency means the concentration at half of the fitted maximal effect; nearly all actives have a fitted effect of over 60% in size. In a few lines:
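Human CYP2D6 (5 nM) with 30 uM Luciferin-ME EGE (at Km) in 100 mM KPO4, compound preincubated 10 min, then NADPH regeneration system for 60 min at room temperature. Luciferin read by luminescence; normalized to 1.43 uM quinidine.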

[19] abbreviates: measured here: cell count channel max response.
Where [20] appears, read: measured here: lipid channel max response.

Several values for one entry are separate records, joined by “and”; a condition that tells them apart may be missing. Equal entries are not always repeated. Records with an inconclusive call do not appear. Activity calls are given as the source filed them. Unless noted, the call rests on the fitted dose curve; in most records, active means well fitted curve in the direction sought with a large enough effect; inconclusive means small, poorly fitted or top-dose-only effect, or another doubt; inactive means no such curve, though single readings can be large; an effect the other way counts as inactive or inconclusive. Bounds are passed on as bounds.

Chain of Ubiquitin carboxyl-terminal hydrolase 1 (Homo sapiens) (O94782 whole entry, looked up): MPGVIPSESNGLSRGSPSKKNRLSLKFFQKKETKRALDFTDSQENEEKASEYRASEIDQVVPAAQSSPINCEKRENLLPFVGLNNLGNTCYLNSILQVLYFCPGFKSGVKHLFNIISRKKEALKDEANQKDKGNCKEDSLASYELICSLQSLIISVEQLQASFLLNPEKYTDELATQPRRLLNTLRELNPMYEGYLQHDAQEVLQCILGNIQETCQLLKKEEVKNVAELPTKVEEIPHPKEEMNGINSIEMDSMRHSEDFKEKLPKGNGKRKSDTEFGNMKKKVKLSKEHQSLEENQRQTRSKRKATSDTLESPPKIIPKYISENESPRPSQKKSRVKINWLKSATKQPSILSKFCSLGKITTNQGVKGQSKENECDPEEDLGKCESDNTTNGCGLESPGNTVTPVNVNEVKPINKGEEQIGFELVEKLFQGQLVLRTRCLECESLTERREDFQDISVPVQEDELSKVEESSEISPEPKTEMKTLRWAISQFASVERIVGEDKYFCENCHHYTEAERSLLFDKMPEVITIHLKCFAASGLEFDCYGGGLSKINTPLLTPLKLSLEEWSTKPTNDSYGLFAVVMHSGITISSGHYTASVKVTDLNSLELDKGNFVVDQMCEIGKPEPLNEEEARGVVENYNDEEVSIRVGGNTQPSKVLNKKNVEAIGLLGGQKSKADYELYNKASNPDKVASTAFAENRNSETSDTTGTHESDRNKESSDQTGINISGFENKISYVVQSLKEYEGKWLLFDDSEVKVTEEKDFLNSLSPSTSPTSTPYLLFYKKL
Chain of Glucocorticoid receptor (Homo sapiens) (P04150 whole entry, looked up): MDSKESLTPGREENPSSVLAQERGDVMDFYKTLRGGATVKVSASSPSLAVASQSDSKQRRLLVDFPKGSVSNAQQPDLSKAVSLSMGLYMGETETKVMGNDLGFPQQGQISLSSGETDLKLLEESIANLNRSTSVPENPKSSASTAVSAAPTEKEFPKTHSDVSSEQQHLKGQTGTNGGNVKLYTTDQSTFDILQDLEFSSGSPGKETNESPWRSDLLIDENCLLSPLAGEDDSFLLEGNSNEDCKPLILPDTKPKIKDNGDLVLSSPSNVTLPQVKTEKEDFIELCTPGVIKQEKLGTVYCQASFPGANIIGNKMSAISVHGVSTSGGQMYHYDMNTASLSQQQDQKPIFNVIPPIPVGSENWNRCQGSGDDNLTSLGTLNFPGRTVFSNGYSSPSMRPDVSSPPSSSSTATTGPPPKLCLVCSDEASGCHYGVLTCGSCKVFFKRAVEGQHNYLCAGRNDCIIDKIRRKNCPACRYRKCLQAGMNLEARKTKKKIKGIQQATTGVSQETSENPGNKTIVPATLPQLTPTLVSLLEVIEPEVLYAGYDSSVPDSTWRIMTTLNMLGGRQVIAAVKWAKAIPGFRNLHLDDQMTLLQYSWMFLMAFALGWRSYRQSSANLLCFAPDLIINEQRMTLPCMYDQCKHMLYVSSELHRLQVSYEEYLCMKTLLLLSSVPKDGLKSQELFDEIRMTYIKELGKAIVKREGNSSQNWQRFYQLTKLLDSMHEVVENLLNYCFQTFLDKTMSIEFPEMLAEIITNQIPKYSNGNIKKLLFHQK
Chain of Cytochrome P450 3A4 (Homo sapiens) (P08684 whole entry, looked up): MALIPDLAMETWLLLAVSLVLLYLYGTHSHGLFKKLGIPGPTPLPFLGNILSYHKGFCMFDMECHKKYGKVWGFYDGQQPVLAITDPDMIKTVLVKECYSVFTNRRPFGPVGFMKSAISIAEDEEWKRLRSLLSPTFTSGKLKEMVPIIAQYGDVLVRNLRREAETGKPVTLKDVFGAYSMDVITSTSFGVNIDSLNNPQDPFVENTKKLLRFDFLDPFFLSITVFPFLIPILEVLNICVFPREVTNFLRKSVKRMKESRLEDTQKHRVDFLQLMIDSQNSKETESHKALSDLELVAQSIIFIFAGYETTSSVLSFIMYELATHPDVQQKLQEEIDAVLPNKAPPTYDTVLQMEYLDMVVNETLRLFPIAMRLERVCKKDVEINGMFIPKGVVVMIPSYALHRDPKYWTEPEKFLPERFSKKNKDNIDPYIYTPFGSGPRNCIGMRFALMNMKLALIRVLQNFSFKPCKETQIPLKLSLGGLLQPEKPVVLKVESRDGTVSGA
Chain of Cytochrome P450 2D6 (Homo sapiens) (P10635 whole entry, looked up): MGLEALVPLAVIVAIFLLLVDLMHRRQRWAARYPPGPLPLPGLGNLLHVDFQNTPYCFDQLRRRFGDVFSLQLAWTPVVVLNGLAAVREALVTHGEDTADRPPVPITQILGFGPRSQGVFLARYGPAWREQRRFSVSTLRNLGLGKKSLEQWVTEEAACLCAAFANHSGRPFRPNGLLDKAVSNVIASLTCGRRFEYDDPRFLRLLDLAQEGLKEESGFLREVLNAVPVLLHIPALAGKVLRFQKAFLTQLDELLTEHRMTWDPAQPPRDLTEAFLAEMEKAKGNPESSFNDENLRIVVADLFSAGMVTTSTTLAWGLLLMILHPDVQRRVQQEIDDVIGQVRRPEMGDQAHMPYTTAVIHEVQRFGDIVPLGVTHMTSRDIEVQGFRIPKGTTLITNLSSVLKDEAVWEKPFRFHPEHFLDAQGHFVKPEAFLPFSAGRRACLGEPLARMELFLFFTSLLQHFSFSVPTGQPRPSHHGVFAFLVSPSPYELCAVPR
Chain of Dual specificity protein kinase CLK4 (Homo sapiens) (Q9HAZ1 whole entry, looked up): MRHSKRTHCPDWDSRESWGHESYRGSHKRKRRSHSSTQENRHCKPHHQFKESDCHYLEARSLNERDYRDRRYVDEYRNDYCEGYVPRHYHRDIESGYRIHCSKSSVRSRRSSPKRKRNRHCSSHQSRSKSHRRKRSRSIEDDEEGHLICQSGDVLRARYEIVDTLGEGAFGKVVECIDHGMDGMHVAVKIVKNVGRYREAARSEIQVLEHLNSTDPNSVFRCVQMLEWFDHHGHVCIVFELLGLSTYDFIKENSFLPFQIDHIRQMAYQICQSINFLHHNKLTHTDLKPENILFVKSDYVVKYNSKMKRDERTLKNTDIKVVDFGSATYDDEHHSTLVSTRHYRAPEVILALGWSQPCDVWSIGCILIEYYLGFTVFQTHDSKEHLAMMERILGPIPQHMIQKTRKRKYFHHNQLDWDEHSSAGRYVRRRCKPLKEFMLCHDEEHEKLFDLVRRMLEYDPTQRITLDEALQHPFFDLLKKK

For `CC12CC[C@@H]3c4ccc(OS(=O)(=O)O)cc4CC[C@H]3C1CCC2=O` (stereo not given in full), the activity change, negative = inhibition is 19.9% [at 17.2 µM] (inactive) in experiment [1], -17.6% [at 17.2 µM] (inactive) in experiment [2] and -2.17% (inactive) in experiment [8] (at 25.7 µM (top of the series)). In experiment [3], the activity, negative = inhibition was -9.95% [at 17.2 µM] (inactive). Moreover, the Potency in [4] and in experiment [5] was > 20.6 µM (inactive) throughout. Moreover, the Potency result in experiment [6], in [7] and in experiment [9] was “inactive” in each case. Further, the max response is -14.5% in experiment [8] (setting [19]) and -17.7% in [8] (setting [20]).
`O=C(/C=C/c1ccc(O)c(O)c1)OC(Cc1ccc(O)c(O)c1)C(=O)O` (stereo not given): the Potency entry in experiment [10], in [11] and in experiment [9] was “inactive” each time. The molecule was classed as inactive in experiment [12]. Besides, the activity change, negative = inhibition in [8] (at 57.5 µM (top of the series)) was 6.07% (inactive) and 7.21% (inactive). Moreover, the max response was 10.1% and -5.16% in [8] (setting [19]); 18.1% and 1.39% in [8] (setting [20]).
As for `C[N+](C)(C)CC(O)CC(=O)O` (stereo not given), the Potency entry in [10], in experiment [11] and in experiment [9] was “inactive” in each case. Moreover, in experiment [12], the molecule was classed as inactive. Besides, in experiment [8] (at 57.5 µM (top of the series)), the activity change, negative = inhibition is 3.18% (inactive). The max response in experiment [8] (setting [19]) stood at 12.3%; in experiment [8] (setting [20]), 21.4%. Moreover, the results for the activity, negative = inhibition in experiment [13] (parasite line A) and in experiment [13] (parasite line B) were 14.7% (inactive) and 11.5% (inactive), respectively.
For `Oc1ccc2c(c1)OCC1(O)Cc3cc(O)c(O)cc3C21` (stereo not given), the Potency entry in experiment [14] and in experiment [11] was “inactive” throughout. In experiment [12], the outcome was inactive. Besides, the activity change, negative = inhibition in experiment [8] (at 57.5 µM (top of the series)) was 11.4% (inactive). The max response is -15.6% in [8] (setting [19]) and -7.12% in experiment [8] (setting [20]). The Potency in experiment [9] was 79.4 µM (active).
Take `COc1ccccc1CNc1cc(-c2cccc(C#N)c2)ncn1`: the Potency in experiment [15] was > 11.4 µM (inactive); in experiment [16], 3.98 µM (active); in experiment [4], > 46 µM (inactive); in [5], > 46 µM (inactive). Further, the activity change, negative = inhibition in experiment [1] is -5.31% (inactive); in experiment [2] it was 17.8% (inactive); in [8] (at 57.5 µM (top of the series)), 3.16% (inactive). In [3], the activity, negative = inhibition is -0.867% (inactive). The Potency entry in experiment [6], in experiment [7], in experiment [14], in experiment [17] and in experiment [9] was “inactive” each time. Besides, the figures for the max response in experiment [8] (setting [19]) and in experiment [8] (setting [20]) were 4.01% and 4.55%, respectively.
As to `COC(=O)C1=CO[C@@H](C)[C@H]2CN3CCc4c([nH]c5ccccc45)[C@@H]3C[C@H]12`, the activity change, negative = inhibition in experiment [1] was -20.4% [at 17.2 µM] (inactive) and -6.91% [at 17.2 µM] (inactive); in experiment [2] it was -3.19% [at 17.2 µM] (inactive) and -17.9% [at 17.2 µM] (inactive); in experiment [8] (at 25.7 µM (top of the series)) it was -0.703% (inactive) and -0.794% (inactive). Further, in experiment [3], the activity, negative = inhibition was 8.22% [at 17.2 µM] (inactive) and -4.95% [at 17.2 µM] (inactive). Besides, the Potency in experiment [4] is > 20.6 µM (inactive); in experiment [5], > 20.6 µM (inactive); in experiment [18] it was 2 nM (active) and 7.9 nM (active). Further, the Potency result in [6], in [7] and in experiment [9] was “inactive” in each case. The max response in experiment [8] (setting [19]) is 3.91% and -17.6%; in [8] (setting [20]), 2.39% and -19.1%.
As to `CN1C(CC(=O)c2ccccc2)CCCC1CC(O)c1ccccc1` (stereo not given), the Potency result in experiment [10], in experiment [11] and in [9] was “inactive” each time. Besides, in experiment [12], the outcome was inactive. Further, the activity change, negative = inhibition in experiment [8] (at 57.5 µM (top of the series)) is -2.13% (inactive). In addition, the figures for the max response in experiment [8] (setting [19]) and in experiment [8] (setting [20]) were 13% and 12.2%, respectively.
For the molecule `N#Cc1ccccc1-c1ccc2ncnc(NCc3cccs3)c2c1`, the Potency in experiment [15] is > 11.4 µM (inactive); in [4], > 46 µM (inactive); in [5] it was > 46 µM (inactive). The activity change, negative = inhibition was -0.438% (inactive) in [1], 20.9% (inactive) in [2] and 2.64% (inactive) in experiment [8] (at 57.5 µM (top of the series)). In addition, in experiment [3], the activity, negative = inhibition is -2.46% (inactive). For the same molecule, the Potency result in experiment [6], in experiment [7] and in experiment [9] was “inactive” throughout. The max response is 0.851% in experiment [8] (setting [19]) and -0.129% in [8] (setting [20]).
